Shown are actives, neighbours in structure and some others; about 3% of the full set was active somewhere.
LGR2 antag = inhibitors of bursicon-induced Drosophila LGR2 receptor cAMP signaling; inhibition, % at 9.99 µM; 0.35% of 380,000 active; HEK293 LGR2, CRE-luciferase, bursicon-stimulated, 4 h;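 active = drop in luminescence signal, shown as inhibition above about 50% in the replicate tests, limit read from the data, passing the limit was not always enough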;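 also: agonist challenge used bursicon conditioned medium at about half maximal strength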
TROY NFkB inh = inhibitors of TROY-dependent NF-kB signaling; 0.98% of 360,000 active; inhibition, % at 10 µM; Q293 LMP1-TROYcd NF-kB luciferase reporter, 4 h;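 active = compounds whose plate-normalised and pattern-corrected inhibition of the luciferase reporter signal at the single screening dose is 50% or more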
TWEAK Fn14 block = blocks TWEAK-Fn14 interaction in a reporter cell assay; TWEAK-stimulated Fn14 reporter cells, luciferase luminescence, 8 h; inhibition, % at 10 µM; 2% of 360,000 active; in the data active = inhibition above about 50%
LMP1 NFkB inh = reduces LMP1-driven NF-kappaB luciferase signal | LMP1-induced NF-kappaB luciferase reporter cells, luminescence | inhibition, % at 12.5 µM | 0.69% of 350,000 active; in the data active = inhibition above about 41%;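 also: 0% = neutral control wells and 100% = reference inhibitor control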
MITF act = MITF TRPM1 promoter activation in melanoma cells; activation, % at 12.5 µM; 0.75% of 300,000 active; SK-MEL-5 TRPM1-promoter luciferase, 24 h; % of positive control, neutral wells = 0;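 active = mean activation of at least 80% with every replicate also reaching 80%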;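 also: 0% = neutral control wells and 100% = parthenolide positive control wells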
MITF TRPM1 inh = inhibitors of MITF-driven TRPM1 promoter in melanoma cells; SK-MEL-5 TRPM1 promoter luciferase, 24 h; inhibition, % at 12.5 µM; 0.83% of 330,000 active;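 active = mean inhibition across replicates of 60% or more, whatever share of single replicates reaches that level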
Numbers without * were called inactive; nt = not tested or not shown.

SMILES	LGR2 antag	TROY NFkB inh	TWEAK Fn14 block	LMP1 NFkB inh	MITF act	MITF TRPM1 inh
CC(=O)NC(NC(=S)Nc1ccc(S(N)(=O)=O)cc1)C(Cl)(Cl)Cl (stereo not given)	-7	5	-13	-6	6	-6
COc1ccc2cc3c(N)nn(C(=O)c4cccc([N+](=O)[O-])c4)c3nc2c1	3	10	47	46*	-6	7
COc1cccc(-c2noc(-c3ccc4c(c3)OCO4)n2)c1	36	9	53*	-2	28	-32
COc1ccc(NC(=O)CN(C)C(=O)c2cccnc2Sc2ccc(C)c(C)c2)cc1	11	-14	-16	-10	-1	2
CCn1nc(C)cc1-c1nnc(Sc2ncc([N+](=O)[O-])s2)n1C	-2	-6	17	16	-93	94*
COc1cc(OC)cc(C(=O)NC(C(=O)Nc2ccc3c(c2)OCCO3)C(C)C)c1 (stereo not given)	-6	52*	56*	-1	14	-17
COc1ccc2[nH]c3c(N4CCC(O)(c5cccc(C(F)(F)F)c5)CC4)ncnc3c2c1	nt	64*	75*	30	-35	35
COc1ccc(-c2ccc(SCC(=O)N3c4ccccc4CC3C)nn2)cc1OC (stereo not given)	nt	-4	63*	-3	32	-35
COCC(=O)N1C[C@H](C)[C@@H](OC)CN(C)C(=O)c2cc(NC(=O)NC(C)C)ccc2OC[C@@H]1C	6	nt	nt	nt	nt	nt
Cc1ccnc(NC(=O)c2cccc(NC(=O)c3ccc(Cl)cc3)c2)c1	6	-20	-7	-2	nt	5
O=C(C[C@@H]1C=C[C@@H](NC(=O)Cc2cccnc2)[C@H](CO)O1)Nc1ccccc1	6	nt	nt	nt	nt	nt
O=S(=O)(c1ccc(Cl)cc1)c1snnc1-c1ccccc1	nt	49	88*	-3	-82	83*
C[C@@H]1CCCCO[C@@H](CN(C)S(=O)(=O)c2ccc(Cl)cc2)[C@H](C)CN([C@@H](C)CO)C(=O)c2cc(N(C)C)ccc2O1	13	nt	nt	nt	nt	nt
COC(=O)c1ccc(N2CCCCC2)c(N)c1	-40	-57	-21	-12	88*	-97
COc1cccc(NC(=O)Nc2cccc(C(=O)O)c2)c1	97*	-22	4	61*	-81	81*
O=C(C[C@H]1CC[C@H]2[C@@H](COC[C@H](O)CN2C(=O)Cc2ccccc2)O1)NC1CCC1	10	nt	nt	nt	nt	nt
CCOC(=O)Cc1ccc(Nc2nc(NCc3cccs3)nc3ccsc23)cc1	2	55*	65*	nt	nt	nt
CN(C)C(=O)[C@H]1[C@H](CO)[C@H]2Cn3c(ccc(-c4ccccc4F)c3=O)[C@@H]1N2C(=O)c1ccncc1	5	nt	nt	nt	nt	nt
Cc1cc(C)cc(N(CC(=O)Nc2ccc(-c3nc4ccc(C)cc4s3)cc2)S(C)(=O)=O)c1	-16	-20	7	-27	58	-49
C[C@@H]1CN([C@@H](C)CO)C(=O)c2cccc(NC(=O)Nc3ccc(C(F)(F)F)cc3)c2O[C@@H]1CN(C)C(=O)Nc1cccc2ccccc12	67*	nt	nt	nt	nt	nt
CC(C)(C)c1ccc(S(=O)(=O)/N=C2\C=C(NS(=O)(=O)c3ccccc3)C(=O)c3ccccc32)cc1	14	11	14	2	-4	6
O=C(CCNC(=O)c1ccco1)Nc1nc2ccccc2s1	1	-39	-11	-17	26	-21
COc1cccc(-c2cnc3c(NC=O)cc(-c4cccc(NC(C)=O)c4)cn23)c1	-49	61*	30	nt	nt	nt
CC(=O)c1c2c3c(c(Br)ccc3n(C)c1=O)C(=O)c1ccccc1-2	1	3	-6	0	10	-3
CCN1/C(=C/c2ccc3cc(C)cc(C)c3[n+]2CC)Sc2cc(C)ccc21	82*	31	34	29	-81	83*
SMILES	LGR2 antag	TROY NFkB inh	TWEAK Fn14 block	LMP1 NFkB inh	MITF act	MITF TRPM1 inh
COCC(=O)NC[C@H]1N[C@H](CO)[C@@H]1c1ccc(C#CC2CCCCC2)cc1	-28	nt	nt	nt	nt	nt
CCOCCCn1c(SCC(=O)Nc2ccccc2)nc2ccccc2c1=O	8	19	-7	-6	nt	-12
COc1cccc(-c2csc3ncnc(Sc4nnnn4C)c23)c1	46	38	75*	75*	-72	71*
CCOc1ccc2nc(N(CCCN(C)C)C(=O)c3ccc(S(=O)(=O)N4CCCC4)cc3)sc2c1	4	24	14	11	10	-9
COc1ccc(-c2sc(Nc3ccccc3)n[n+]2-c2ccccc2)cc1Br	-63	11	-11	4	6	-4
COc1ccc(C(=O)Nc2ccc(S(=O)(=O)N3CCc4ccccc43)cc2)cc1	nt	22	80*	0	4	-9
CC(C)CNC(=O)NC(=O)COC(=O)c1ccccc1Sc1ccc(C(F)(F)F)cc1[N+](=O)[O-]	5	31	57*	10	-3	4
CO[C@@H]1CN(C)C(=O)c2ccc(NC(=O)C3CC3)cc2OC[C@H](C)N(Cc2cncnc2)C[C@@H]1C	-23	nt	nt	nt	nt	nt
O=C(NCc1cccs1)c1cc(-c2ccccc2)on1	nt	-51	-16	-9	99*	-97
O=S(=O)(N[C@H]1CC[C@@H](CCn2cc(-c3cccc(F)c3)nn2)O[C@@H]1CO)c1ccc(Cl)cc1	-5	nt	nt	nt	nt	nt
Cc1ccc(OCCCNCCO)c(Br)c1	nt	20	53*	-7	-22	23
Cc1c(CC(=O)NCCCCCC(=O)O)c(=O)oc2cc3c(cc12)CCC(C)(C)O3	20	-4	38	4	6	-4
COC(=O)c1ccc(NC(=O)c2ccc[n+]([O-])c2)cc1	4	2	87*	4	-5	2
COc1ccc(S(=O)(=O)Nc2cccc3c2O[C@H](CN(C)C)[C@H](C)CN([C@H](C)CO)C3=O)cc1	-6	nt	nt	nt	nt	nt
NC(=O)CSc1nnc(-c2ccc3c(c2)OCO3)o1	-4	-35	12	-24	16	-15
FC(F)Oc1ccc(N=C2SCC3CCCCN23)cc1 (stereo not given)	-80	5	-35	-35	94*	-93
Cc1cc(C(=O)COC(=O)c2ccc3c(c2)OCO3)c(C)n1Cc1cccs1	nt	-6	21	-16	17	-18
Cc1noc(C)c1S(=O)(=O)N(C)C[C@@H]1OCCCC[C@H](C)Oc2ccc(NC(=O)Nc3ccc(C(F)(F)F)cc3)cc2C(=O)N([C@H](C)CO)C[C@@H]1C	24	nt	nt	nt	nt	nt
O=C(NCCC1=CCCCC1)C1CCC(CNc2nc(=S)[nH]c3ccccc23)CC1 (stereo not given)	21	9	-20	-2	-63	64*
C=CCn1c(-c2ccc(S(=O)(=O)N3CCOCC3)cc2)csc1=Nc1ccccc1	nt	20	24	3	6	-10
COc1ccc(CC(=O)Nc2cccc(-c3nnc(-c4ccccc4)o3)c2)cc1OC	103*	69*	102*	25	-39	42
O=C(N/N=C/c1ccc(F)cc1)c1cc(-c2ccc3c(c2)OCO3)n[nH]1	nt	-12	-17	7	nt	-8
